From PubChem BioAssay (EPA / NIEHS)
Active and inactive are the calls of the source. The calls were made as follows: active = hit-call score of the fitted dose curve at least 0.9, where 1 is the maximum; inactive = score below 0.9.

Assay: CCTE_Shafer_MEA_acute_synchrony_index: CCTE's Neural Acute Assay for Synchrony, Shafer Lab (AID 2284027);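 also: fitted for loss of signal so actives lower synchrony relative to DMSO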
Description: CCTE_Shafer_MEA_acute assay is conducted using Axion Biosystems 48 well microelectrode array (MEA) plates and Maestro recording system. Each well of the MEA plate contains a grid of 16 microelectrodes embedded in the culture surface. Electrically active cells, such as neurons, can be cultured over the electrodes, and electrical activity in these cells can be recorded extracellularly. The spontaneous firing of neurons is captured from each electrode on a microsecond timescale providing both temporally and spatially precise data. […] The CCTE_Shafer_MEA_acute assay uses primary cultures of rat cortical neurons. As these cultures mature over time, neural networks develop functional activity and form cohesive networks in which electrical activity can be highly coordinated. Baseline 40-minute recordings are made on days post-plating 13 or 15, followed by a secondary 40-minute recording after chemical exposure.CCTE_Shafer_MEA_acute_synchrony_index is a component of the CCTE_Shafer_MEA_acute assay. It measures the synchrony of the neural network as a unitless measure between 0 (low synchrony) to 1 (high synchrony) during a recording in a microelectrode array (MEA) using Axion Biosystems Maestro 768 channel amplifier with the AxIS adaptive spike detector. The recordings before and after chemical treatment are used to calculate a percent change in the synchrony index in each well.Data from the assay component CCTE_Shafer_MEA_acute_synchrony_index was analyzed into 1 assay endpoint. This assay endpoint, CCTE_Shafer_MEA_acute_synchrony_index, was analyzed in the negative analysis fitting direction relative to DMSO as the negative control and baseline of activity. Using a type of functional reporter, gain or loss-of-signal activity can be used to understand electrical activity.
Spontaneous activity in the cortical cultures was recorded using an Axion Biosystems Maestro 768 channel amplifier and Axion Integrated Studios (AxIS) v1.8 (or later) software. The amplifier recorded from all channels simultaneously (gain = 1200 x; sampling rate = 12.5 kHz/channel): raw signals were filtered with a Butterworth band-pass filter (300-5000 Hz), which filters out slower local field potentials leaving only fast potentials, i.e., "spikes", arising from extracellular currents associated with action potentials (Pine 2006; Wheeler and Nam 2011). On-line spike detection of filtered signals was conducted with the AxIS adaptive spike detector, using a threshold of 8x the root mean squared (rms) noise on each channel. Any electrodes with rms noise levels greater than 5 uV were grounded (e.g., no data were recorded). Once grounded, an electrode was grounded for the duration of the experiment. All recordings were conducted at 37 C. Wells were deemed usable if on the day of the exposure >/= 10 electrodes were active (defined as >/= 5 spikes/min). On DIV 13 or 15, a minimum of three wells from one cortical culture preparation were treated with each compound (0.03-40 uM). Prior to recording baseline activity, each mwMEA plate was placed in the Maestro at 37 C and allowed to sit for 20 min while firing rates stabilized. Baseline activity (40 min) was recorded before the addition of each compound. An additional 40 min of spontaneous activity was recorded in the presence of each compound. Changes in network parameters relative to baseline were assessed following compound treatment.

outcome, inactive:
COc1ccccc1Oc1c(NS(=O)(=O)c2ccc(C(C)(C)C)cc2)nc(-c2ncccn2)nc1OCCO, CCC[Si](OC(C)=O)(OC(C)=O)OC(C)=O, COc1ccc(C(=O)c2ccccc2O)c(O)c1, CC[N+](CC)(CC(=O)Nc1c(C)cccc1C)Cc1ccccc1 (tested in a mixture with another compound), C1CN(CCOCCN2CCOCC2)CCO1, NC(N)=Nc1nc(CSCCC(N)=NS(N)(=O)=O)cs1, CC1(C)S[C@@H]2[C@H](NC(=O)[C@H](N)c3ccc(O)cc3)C(=O)N2[C@H]1C(=O)O, Cc1c(C(N)=O)cc([N+](=O)[O-])cc1[N+](=O)[O-], CC(C)C1OCCN1CCOC(=O)NCCCCCCNC(=O)OCCN1CCOC1C(C)C (stereo unspecified)

AC50, active:
O=[N+]([O-])c1cc(S(=O)(=O)Nc2ccccc2)ccc1Nc1ccccc1 23.8 µM, CN(C)CCC(c1ccc(Cl)cc1)c1ccccn1 (stereo unspecified) 27.7 µM, COc1cc(CNC(=O)CCCC/C=C/C(C)C)ccc1O 5.59 µM, CN(C)Cc1cc(C(C)(C)C)c(O)c(C(C)(C)C)c1 22.8 µM, CNCCC(Oc1ccc(C(F)(F)F)cc1)c1ccccc1 (stereo unspecified) 6.04 µM, CN(C)C(=O)C(CCN1CCC(O)(c2ccc(Cl)cc2)CC1)(c1ccccc1)c1ccccc1 2.29 µM, CC1(C)S[C@@H]2[C@H](NC(=O)[C@H](N)c3ccccc3)C(=O)N2[C@H]1C(=O)O 0.0846 µM
